Measured values taken from PubChem BioAssay (NCI).
Compounds without any hit were thinned out: in the full panel of roughly 83,000, 20% have a hit.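 Cells were grown in 96-well plates and exposed to the test compound at a single concentration for 48 hours; results are reported as percent growth, with values below 10 considered active.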 A number with no mark means an inactive call. Calls of active or inactive are those of the source.

Test system: MDA-MB-468 breast
Test: NCI-60 one-dose screen, 48 h (100 = growth as untreated, 0 = no growth, -100 = all killed)
Settings: 10 µM unless noted

**Q.** Which growth does the source give for `CC1(C)C2CCC1(C)C1(C2)OCCS1` (stereo not given) here?
**A.** Its growth is 89.8%.

**Q.** How did the growth turn out when `CCn1c2c(c3ccccc31)SC1c3cccn3CCN1C2=S` (stereo not given) was run?
**A.** The growth was -1.66% (active).

**Q.** With `O=S(=O)(NCCCNc1nccc(-n2ccc3cccnc32)n1)c1ccc(Br)cc1` as the molecule, how does the growth read?
**A.** Its growth is 90.3%.

**Q.** `CC(C)(C)CC(C)(C)c1ccc(OCCO)cc1` was tested. Which growth did it give?
**A.** Its growth is 113%.

**Q.** How did the growth turn out when `COc1ccc(C2Nc3ncnc(N)c3N=C3c4ccccc4C(=O)C32)cc1` (stereo not given) was run?
**A.** Its growth is 86.1%.

**Q.** `CN1CCN(Cc2ccc(NC(=O)c3cncc(C#Cc4cnc5ccc(O[C@H]6CCOC6)nn45)c3)cc2C(F)(F)F)CC1` was tested. Which growth did it give?
**A.** Its growth is -59.7% (active).

**Q.** Which growth does the source give for `CC(C)(C)Nc1c(-c2c3ccccc3cc3ccccc23)nc2ccccn12` here?
**A.** The growth was 68.4%.

**Q.** Which growth does the source give for `COc1ccc(-c2nc3sccn3c2/C=C/C(=O)c2cc(OC)c(OC)c(OC)c2)cc1` here?
**A.** Its growth is 53.6%.

**Q.** Which growth does the source give for `CCc1ccc(Oc2c(-c3ccc(OCCc4cccc(C(F)(F)F)c4)cc3O)n[nH]c2C(F)(F)F)cc1` here?
**A.** The growth was 22.5%.

**Q.** Which growth does the source give for `O=C(Nc1ccc(Cl)c(Cl)c1)OCc1ccco1` here?
**A.** The growth was 0.972% (active).

**Q.** Which growth does the source give for `COC(=O)C(Cc1ccccc1)NC(=O)NC(=O)NC(=O)CI` (stereo not given) here?
**A.** The growth was 82.8%.

**Q.** Which growth does the source give for `COc1cnc2c(c1)C(=O)c1c-2n(CCCN2CCOCC2)c(=O)c2cc(F)ccc12` here?
**A.** The growth was -50.1% (active).

**Q.** How did the growth turn out when `CCCNC(=O)Oc1ccc(/C(=C(\C)c2ccccc2)c2ccc(OCCCN(C)C)cc2)cc1` was run?
**A.** Its growth is 83.4%.

**Q.** With `O=C(c1c[nH]c2ccccc12)c1n[nH]c(=S)n1-c1ccc([N+](=O)[O-])cc1` as the molecule, how does the growth read?
**A.** The growth was 106%.

**Q.** For `O=C1C(Cl)=C(NCCCCCCNC2=C(Cl)C(=O)c3ccccc3C2=O)C(=O)c2ccccc21`, which growth is on record?
**A.** The growth was 89.2%.

**Q.** With `Cc1ccccc1NC(=O)c1sc2nc3c(cc2c1N)CCCC3` as the molecule, how does the growth read?
**A.** The growth was 11.8%.

**Q.** Which growth does the source give for `Cc1ccc(Nc2nc(-c3cc(O)c(C)c(C)c3O)cs2)cc1` here?
**A.** Its growth is 44.5%.

**Q.** With `COc1cccc(NC(=O)Nc2ccc(Nc3ncnc4sc5c(c34)CCN(C(=O)CCl)C5)cc2)c1` as the molecule, how does the growth read?
**A.** The growth was 117%.

**Q.** For `CCCc1cccc(CCC)c1O`, which growth is on record?
**A.** The growth was 118%.

**Q.** With `O=C1N=c2cc3c(cc2=C/C1=C/c1sc(=S)n(CCc2ccc(O)cc2)c1O)OCCO3` as the molecule, how does the growth read?
**A.** The growth was 42.5%.

**Q.** With `CSc1nc(N)c(N=Nc2ccc(S(=O)(=O)Nc3nnc(C)s3)cc2)c(=O)[nH]1` as the molecule, how does the growth read?
**A.** Its growth is 93.4%.

**Q.** `c1cn2c(ccc3nc(-c4cn[nH]c4)c4c(c32)CCCC4)n1` was tested. Which growth did it give?
**A.** The growth was 42%.

**Q.** Which growth does the source give for `COc1cnc2c(c1)C(=O)c1c-2n(CCCn2ccnc2)c(=O)c2cc(Cl)ccc12` here?
**A.** The growth was -11.2% (active).

**Q.** Which growth does the source give for `C=C1C(=O)C2CCN1CC2` here?
**A.** Its growth is 101%.

**Q.** Which growth does the source give for `CCCCCCCCCCCCCCC(C(=O)OCC)C(=O)OCC` here?
**A.** Its growth is 95.9%.

**Q.** With `C[C@]12CC[C@@H]3c4ccc(O)c([N+](=O)[O-])c4CC[C@H]3[C@@H]1CCC2=O` as the molecule, how does the growth read?
**A.** Its growth is 71%.

**Q.** Which growth does the source give for `COc1c(F)cc(-n2c(C(=O)N3CC(F)C3)cc3cccnc32)cc1F` here?
**A.** The growth was 98.4%.

**Q.** `CC1=CCC(OC(=O)C(C)(C)CCC(O)(C(=O)OC2(C(C)C)CCC3(C)OC3C2)C(C)C)(C(C)C)CC1` (stereo not given) was tested. Which growth did it give?
**A.** The growth was -64.4% (active).

**Q.** How did the growth turn out when `CCOC(=O)C1OC2(CCCC2)OC1C(=O)OCC` (stereo not given) was run?
**A.** The growth was 100%.

**Q.** For `COc1ccc(/C=C/c2c(C(C)=O)c(C)nc3ccccc23)cc1`, which growth is on record?
**A.** Its growth is 39.6%.

**Q.** Which growth does the source give for `CCOC(=O)c1ccc(N(CCC(=O)O)C(C)=O)cc1` here?
**A.** The growth was 99.9%.

**Q.** Which growth does the source give for `CCN1CCN(Cc2ccc(NC(=O)c3cccc(C#Cc4cccc5[nH]nc(N)c45)c3)cc2C(F)(F)F)CC1` here?
**A.** Its growth is -30.6% (active).

**Q.** How did the growth turn out when `O=c1n(CC2CO2)c(=O)n(CC2CO2)c(=O)n1CC1CO1` (stereo not given) was run?
**A.** Its growth is 56.7%.

**Q.** With `C=C[C@]1(C)C=C2CC[C@@H]3C(C)(C)C(=O)CC[C@@]3(C)[C@@H]2CC1` as the molecule, how does the growth read?
**A.** The growth was 110%.

**Q.** Which growth does the source give for `COc1ccc(/C=C/C(=O)c2ccc(NC(=O)CSc3nnc(-c4ccc5nc(-c6ccc(Cl)cc6)[nH]c5c4)o3)cc2)cc1` here?
**A.** Its growth is 110%.

**Q.** `COc1cccc2c1C(=O)c1c(O)c3c(c(O)c1C2=O)C[C@@](O)(C(=O)CO)C[C@@H]3OC1CC(OC(C)=O)C(OC(C)=O)C(C)O1` (stereo not given in full) was tested. Which growth did it give?
**A.** Its growth is -25.8% (active).

**Q.** With `COc1ccc2nc3cc(Cl)ccc3c(NCCCNCCO)c2c1` as the molecule, how does the growth read?
**A.** The growth was -34.1% (active).

**Q.** Which growth does the source give for `O=C1C(Cl)=C(NCCCN2CCOCC2)C(=O)c2ccccc21` here?
**A.** The growth was 64.7%.

**Q.** With `O=C1c2cc(Cl)ccc2Oc2cc([N+](=O)[O-])ccc2N1c1ccc(F)cc1F` as the molecule, how does the growth read?
**A.** Its growth is 91.6%.

**Q.** Which growth does the source give for `Cc1nc(N=C(N)N)nc2ccc3ccccc3c12` here?
**A.** The growth was -55.8% (active).
